BAZ2B inh: BAZ2B (human) inhibition | Q9UIF8 | AlphaScreen BAZ2B-H3K14Ac peptide displacement | Potency, µM (series often up to 114 µM), for the others: at the highest dose activity change, negative = inhibition, usual class: inhibitors | hit rate 4.4% among 360,000; note: % is set by controls: 0 for no effect and ±100 for the full control effect; nearly all actives have a fitted effect of over 60% in size
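AlphaScreen displacement: compounds (up to 110uM) incubated 30 min at room temperature with a preformed 50 nM BAZ2B/50 nM biotinylated H3K14Ac peptide complex in PBS pH 7.4 with Tween-20. Donor and acceptor beads at 10 ug/mL final added, 20 min light-protected before reading.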
G9a block: blocks human histone lysine methyltransferase G9a; Q96KQ7; G9a H3K9 monomethylation, AlphaScreen, 2 h; Potency, µM (top dose mostly 102 µM), for inactives: at the highest dose activity, negative = inhibition, most hits filed as inhibitors; hit rate 8.8% among 350,000; AID 504332; note: % is set by controls: 0 for no effect and ±100 for the full control effect; nearly all actives have a fitted effect of over 75% in size
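Using a bead-based AlphaScreen, monomethylated H3K9 product from 2 h room-temperature reactions (G9a 20 nM, peptide 500 nM, SAM 20 uM) was detected with 0.5 ug/mL rabbit anti-H3K9me1 antibody.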
JMJD2A Tudor inh: inhibitors of human JMJD2A Tudor domain; O75164; AlphaScreen JMJD2A-Tudor / H3K4me3 peptide binding; Potency, µM (series often up to 114 µM), for inactives: top-dose activity change, negative = inhibition, actives largely listed as inhibitors; hit rate 4.4% among 390,000; note: % is set by controls: 0 for no effect and ±100 for the full control effect; nearly all actives have a fitted effect of over 50% in size
HP1b chromo inh: HP1-beta chromodomain-methylated histone interaction inhibition. Potency, µM (top dose mostly 114 µM), for inactives: at the highest dose activity change, negative = inhibition, most hits filed as inhibitors. hit rate 0.56% among 390,000. AID 540317. AlphaScreen HP1-beta / biotin-H3K9me3 peptide binding. P83916; note: nearly all actives have a fitted effect of over 70% in size
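AlphaScreen: HP1-beta (50 nM) preformed 30 min with biotin-H3(1-18)K9me3 peptide (50 nM) in PBS pH 7.4, 0.01% Tween-20. Compound added for 30 min at RT, then streptavidin donor/nickel chelate acceptor beads (10 ug/mL) for 30 min.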
L3MBTL1 block: L3MBTL1 (human) inhibition. hit rate 0.66% among 230,000. AlphaScreen L3MBTL1–H3K9me1 peptide binding. AID 485360. Q9Y468. Potency, µM (series often up to 57.1 µM), inactives show top-dose activity, negative = inhibition, usual class: inhibitors; note: % is set by controls: 0 for no effect and ±100 for the full control effect; nearly all actives have a fitted effect of over 60% in size
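AlphaScreen proximity signal between nickel-chelate acceptor and streptavidin donor beads (final 10 ug/mL) reports binding of 50 nM L3MBTL1 to 75 nM biotin-H3 K9me1 peptide; complex incubated with compounds 30 min at room temperature; cefsulodin titration as control.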
Sfp inh: Sfp phosphopantetheinyl transferase inhibition. Potency, µM, without a hit: largest response in the series, negative = inhibition, hits mostly inhibitors. Biochemical Sfp PPTase activity, qHTS. Q9F4F7. AID 1490. hit rate 3.5% among 310,000;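 note: the enzyme is Sfp with the accession as filed and its product quenches rhodamine fluorescence; 0% = enzyme reaction without inhibitor and -100% = no enzyme wells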
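After 15 min at room temperature with compound, 15 nM Sfp received 5 uM rhodamine-CoA plus 12.5 uM BHQ-2-ybbR (50 mM Hepes pH 7.6, 10 mM MgCl2). Rate came from the fluorescence difference over 30 min, ex 525/em 598 nm.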
* = called active by the depositor; ? = inconclusive; nt = not tested or not shown; [ ] = remark or other dose. The list is not random: actives were taken first. Their share in the collection is about 12%. Calls come from the whole dose curve; as a rule, active = well fitted curve in the direction sought with a large enough effect; inconclusive = small, poorly fitted or top-dose-only effect, or another doubt; inactive = no such curve, though single readings can be large; an effect the other way counts as inactive or inconclusive. Potency is the fitted concentration of half-maximal effect.

SMILES	BAZ2B inh	G9a block	JMJD2A Tudor inh	HP1b chromo inh	L3MBTL1 block	Sfp inh
FC(F)Sc1ccc(NC(=S)NC2CCCC2)cc1	-1.4%	30.7%	-14.4%	25.0%	19.1%	11.8%
CC(=O)[C@@H]1[C@@H]2C(=O)N(Cc3ccccc3)C(=O)[C@@H]2C2c3ccccc3C=CN21 (some centres not stated)	-29.5%	2.82µM*	?	-2.3%	-0.6%	-13.0%
Cc1ccc(NC(=O)Cn2cc(C(=O)c3cccs3)c3ccccc32)cc1C	-13.5%	-20.1%[59 µM]	-14.4%	37.5%	nt	nt
CN(CCCCCC(=O)/C=N/O)Cc1ccccc1	-0.5%	21.9%[59 µM]	5.0%[57.1 µM]	29.6%	0.0%	17.2%
COc1ccc(S(=O)(=O)NCc2ccc3c(c2)cc(C)n3C)cc1	-35.7%	70.8µM*	?	-19.1%	-4.6%	-9.4%
CSc1cccc(NC(=O)C2CCN(S(=O)(=O)c3ccc4c(c3)CCCN4C(=O)C3CCC3)CC2)c1	0.7%	10.8%[59 µM]	-7.7%	13.1%[57 µM]	nt	nt
O=C(N/N=C/C=C/c1ccc([N+](=O)[O-])cc1)c1cccs1	50.1µM*	39.8µM*	-29.7%	25.1%	-0.8%	-29.9%
Cc1cccc(N2CCN(C(=O)c3c4c(nc5ccccc35)C(=O)N(C3CCCCC3)C4)CC2)c1C	-31.5%	-3.0%[59 µM]	?	38.7%	nt	nt
CCOc1ccc(OCC(=O)c2c(O)c3ccccc3oc2=O)cc1	50.1µM*	3.16µM*	11.2µM*	?	-1.9%	28.2µM*
CCN1CCN(C(=O)/C=C/c2ccc(C)o2)CC1	11.3%	10µM*	-12.4%	15.2%	-4.2%	39.8µM*
CCN(CC)S(=O)(=O)c1ccc2oc(Nc3ccc(OC)cc3OC)nc2c1	?	-7.5%	-16.8%	17.9%	nt	-6.0%
CC(C)OC(=O)CC1C(=O)NCCN1C(=S)NC(=O)c1ccccc1 (configuration not stated)	?	31.6µM*	-13.6%	45.4%	3.3%	17.8µM*
Cc1cc(/C=C(\C#N)c2nnc(N3CCOCC3)n2-c2ccccc2)c(C)n1-c1ccccc1	50.1µM*	?	nt	nt	-9.5%	-14.1%
CC1=NN(c2ccccc2)C(=O)/C1=C\c1cn(CCC#N)nc1-c1ccc(Cl)cc1	?	4.47µM*	?	?	?	-5.8%
COc1cc2c(cc1OC)C1C(=O)c3c(O)cc4c(c3OC1CO2)C=CC(C)(C)O4 (configuration not stated)	nt	-39.2%[2.33 µM]	nt	nt	nt	-41.9%
O=C(CSc1nc2c(c(=O)[nH]1)CCCC2)Nc1ccccc1C(F)(F)F	-10.8%	-30.7%[59 µM]	-16.2%	3.4%	nt	nt
FC(F)(F)c1nc2ccccc2n1CCNc1nc(CN2CCCCC2)cs1	-35.2%	44.7µM*	-23.4%	27.2%	2.3%	4.3%
CCOC(=O)c1cc2c(=O)n3ccccc3nc2n(CC2CCCO2)c1=NC(=O)c1ccc(OC)cc1OC (configuration not stated)	-12.8%	-33.9%[59 µM]	-19.8%	27.1%	nt	nt
CCc1ccccc1NC(=O)Cn1c(=O)n(CCCCCC(=O)NCc2ccc(C)cc2)c(=O)c2sccc21	?	-35.8%[59 µM]	-10.2%	41.5%	nt	nt
O=C(Cc1csc(NC(=O)Nc2ccc(Cl)cc2)n1)NC1CCCC1	-27.7%	?	-17.8%	18.8%	5.6%	nt
CCOc1ccc(CNC(=O)Cn2ncc3c(=O)oc4ccc(C)cc4c32)cc1	-5.7%	-6.8%[59 µM]	-13.9%	31.3%	nt	nt
Cc1ccc(-c2n[nH]c(=S)n2/N=C/c2cccs2)cc1	-3.0%	1µM*	28.2µM*	1.0%	-2.8%	-27.3%
CCOc1ccccc1-c1noc(CSc2nnc(-c3ccccc3)n2-c2cccc(C)c2)n1	-17.6%	-12.2%[59 µM]	-15.6%	59.4%	nt	nt
O=C(CN1C(=O)/C(=C/c2ccccc2F)SC1=S)NC1C=CS(=O)(=O)C1 (configuration not stated)	-31.8%	nt	-11.0%	49.5%	nt	22.4µM*
CCc1ccc(OCC(=O)N(Cc2ccco2)Cc2ccccc2Cl)cc1	62.0%	61.5%[59 µM]	30.2%	97.3%	nt	nt
Cc1oc(C)c2c(=O)ccc3c(c12)OC(N)=C(C#N)C3c1ccccc1Cl (configuration not stated)	?	28.2µM*	-2.7%[11.4 µM]	-28.3%	?	50.1µM*

Compound activity deposited in PubChem by National Center for Advancing Translational Sciences (NCATS).
